The nature of test [1]: compound effects on lung adenocarcinoma cell viability – A549, calcein-AM fluorescence, 48 h, basal, profiling panel (AID 1162). Also: test concentration not given here. The following applies: higher = more signal.
The nature of test [2]: compound effects on differentiated 3T3-L1 adipocyte viability – cell-based, 3T3-L1 adipocytes, calcein-AM fluorescence, 48 h, basal, profiling panel (AID 1163). Also: test concentration not given here. The conditions noted are these: 3T3-L1 adipocytes viability, higher = more signal.
Test [3] in a line: compound effects on hepatocellular carcinoma cell viability – HepG2, calcein-AM fluorescence, 48 h, basal, profiling panel (AID 1164). Also: test concentration not given here. The conditions noted are these: higher = more signal.
Test [4] can be described thus: compound effects on multiple myeloma cell viability – MM1S, calcein-AM fluorescence, 48 h, basal, profiling panel (AID 1165). Also: test concentration not given here. The conditions noted are these: higher = more signal.
Test [5] is described as follows: calcein-AM signal in unstimulated myeloma cells – cell-based, calcein-AM fluorescence, 48 h, PK04 Diversity Set, profiling panel (AID 1166).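 Also: cells grown under basal conditions without added stimulus; test concentration not given here.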 The following applies: RPMI8226 myeloma viability, higher = more signal.
Test [6] can be described thus: JC-1 mitochondrial signal, unstimulated HepG2 cells – cell-based, JC-1 fluorescence, 24 h, 100 nL compound, profiling panel (AID 1167). Also: test concentration not given here. The following applies: HepG2 mitochondrial potential, higher = more signal.
The nature of test [7]: JC-1 mitochondrial signal, unstimulated adipocytes – cell-based, JC-1 fluorescence, 3T3-L1 adipocytes, 24 h, 100 nL compound, profiling panel (AID 1168). Also: test concentration not given here. The following applies: JC-1 mitochondrial fluorescence, higher = more signal, called active from +8 up or from −8 down.
Test [8] is described as follows: JC-1 mitochondrial signal, unstimulated myeloma cells – cell-based, JC-1 fluorescence, RPMI8226, 24 h, 100 nL compound, profiling panel (AID 1169). Also: test concentration not given here. The conditions noted are these: JC-1 mitochondrial potential fluorescence, higher = more signal.
The nature of test [9]: JC-1 mitochondrial signal, unstimulated MM1S myeloma – cell-based, JC-1 fluorescence, 24 h, 100 nL compound, profiling panel (AID 1170). Also: test concentration not given here. The following applies: MM1S mitochondrial potential, higher = more signal.
A short description of test [10]: resazurin metabolic signal in A549 cells – cell-based, resazurin fluorescence, 24 h, PK04 Diversity Set, profiling panel (AID 1171). Also: test concentration not given here. The conditions noted are these: A549 viability, higher = more signal, called active from +8 up or from −8 down. Background: Resazurin is reduced to fluorescent resorufin, in cell work by metabolically active cells.
Test [11] in a line: resazurin metabolic signal in HepG2 cells – cell-based, resazurin fluorescence, 24 h, PK04 Diversity Set, profiling panel (AID 1172). Also: test concentration not given here. The following applies: HepG2 viability, higher = more signal.
A short description of test [12]: budding yeast growth changes without added modifier – OD600, strain BY4716, 24 h, basal condition, primary screen (AID 1173). The conditions noted are these: S. cerevisiae BY4716 growth, OD600, 24 h; higher = more signal, called active from +8 up or from −8 down.
Test [13] can be described thus: viability profiling in MM1S myeloma cells – cell-based, resazurin fluorescence, basal, 24 h, PK04 Diversity Set, profiling panel (AID 1174). Also: test concentration not given here. The following applies: higher = more signal, called active from +8 up or from −8 down.
The target in test [14] is Dihydroorotate dehydrogenase (quinone), mitochondrial (Plasmodium falciparum (isolate 3D7)) (UniProt Q08210). The test is described as follows: inhibition of P. falciparum DHODH – biochemical, C-terminal His tag, absorbance 600 nm, primary screen (AID 1175).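 Also: recombinant parasite enzyme with a five histidine tag at its C terminus; test concentration not given here.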 The following applies: PfDHODH enzyme, DCIP absorbance 600 nm; higher = more signal, called active from +8 up or from −8 down.

The nature of test [15]: inhibition of PAO1 biofilm formation – strain PAO1, LB-PBS medium, absorbance 600 nm, primary screen (AID 1176). Also: test concentration not given here. The following applies: P. aeruginosa PAO1 growth/biofilm, A600, 12 h; higher = more signal.
Test [16] in a line: growth modulation of vineyard yeast isolate – strain RM11-1a, OD600, basal, 24 h, primary screen (AID 1177).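 Also: cultures grown under basal conditions with no added stressor; test concentration not given here.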 The conditions noted are these: S. cerevisiae RM11-1a growth, OD600, 24 h; higher = more signal, called active from +8 up or from −8 down.
Test [17] can be described thus: growth of efflux-deficient E. coli DRC39 – strain DRC39, OD650, 24 h, E. coli filamentation inducers, primary screen (AID 1178).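 Also: growth measured as culture turbidity by optical density at 650 nm; test concentration not given here.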 The following applies: E. coli DRC39 acrAB, higher = more signal, called active from +8 up or from −8 down.
A short description of test [18]: growth of efflux-deficient E. coli DRC39 – strain DRC39, OD650, 48 h, E. coli filamentation inducers, primary screen (AID 1179).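 Also: screen aims at cell division blockers that make cells filament.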 The conditions noted are these: E. coli DRC39 delta-acrAB growth, higher = more signal, called active from +8 up or from −8 down.
The nature of test [19]: viability profiling in RPMI8226 myeloma cells – cell-based, resazurin fluorescence, basal, 24 h, PK04 Diversity Set, profiling panel (AID 1180).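 Also: RPMI8826 multiple myeloma cell line at 5000 cells per well; test concentration not given here.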 The following applies: higher = more signal.
The target in test [20] is E3 ubiquitin-protein ligase XIAP (Homo sapiens) (UniProt P98170). The test is described as follows: small molecules binding XIAP protein – biophysical, small-molecule microarray, fluorescence 635 nm, primary screen (AID 1181).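 Also: score merges 667 nm emission and signal to noise over triplicate slides.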 The conditions noted are these: higher = more signal.

Activity calls are given as the source filed them. Unless noted, no rule for the calls is given here.

E3 ubiquitin-protein ligase XIAP (Homo sapiens), sequence (P98170 whole entry, looked up): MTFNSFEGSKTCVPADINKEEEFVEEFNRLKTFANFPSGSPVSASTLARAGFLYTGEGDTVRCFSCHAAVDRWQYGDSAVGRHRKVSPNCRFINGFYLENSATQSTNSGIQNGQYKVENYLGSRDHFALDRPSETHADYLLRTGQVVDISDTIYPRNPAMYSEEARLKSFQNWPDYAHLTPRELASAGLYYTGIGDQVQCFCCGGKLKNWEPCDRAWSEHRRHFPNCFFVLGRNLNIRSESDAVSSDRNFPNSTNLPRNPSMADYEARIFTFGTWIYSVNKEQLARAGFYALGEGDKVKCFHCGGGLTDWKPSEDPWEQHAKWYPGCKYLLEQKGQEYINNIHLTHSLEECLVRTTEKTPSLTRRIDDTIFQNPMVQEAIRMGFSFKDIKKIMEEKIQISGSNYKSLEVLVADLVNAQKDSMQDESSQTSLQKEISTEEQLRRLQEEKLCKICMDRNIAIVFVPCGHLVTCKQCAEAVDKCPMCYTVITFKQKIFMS
Dihydroorotate dehydrogenase (quinone), mitochondrial (Plasmodium falciparum (isolate 3D7)), sequence (Q08210 whole entry, looked up): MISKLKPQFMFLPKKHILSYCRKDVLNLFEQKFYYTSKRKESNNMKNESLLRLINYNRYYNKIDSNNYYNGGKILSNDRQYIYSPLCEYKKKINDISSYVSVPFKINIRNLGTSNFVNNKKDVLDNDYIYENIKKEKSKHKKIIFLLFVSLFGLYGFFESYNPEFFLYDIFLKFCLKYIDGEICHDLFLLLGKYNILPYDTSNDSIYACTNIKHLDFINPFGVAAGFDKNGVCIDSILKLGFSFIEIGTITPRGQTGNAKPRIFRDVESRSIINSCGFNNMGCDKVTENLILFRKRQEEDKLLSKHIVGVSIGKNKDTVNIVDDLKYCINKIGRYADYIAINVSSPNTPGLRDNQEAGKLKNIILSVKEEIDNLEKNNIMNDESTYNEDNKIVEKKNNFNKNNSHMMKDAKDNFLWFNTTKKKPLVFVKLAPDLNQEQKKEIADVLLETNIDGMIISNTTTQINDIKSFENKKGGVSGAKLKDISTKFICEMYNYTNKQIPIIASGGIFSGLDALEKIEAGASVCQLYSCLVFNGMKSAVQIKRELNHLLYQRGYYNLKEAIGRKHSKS

Consider `O=C(NCC(F)(F)F)[C@@H]1c2ccccc2C(=O)N(Cc2cc(C(F)(F)F)cc(C(F)(F)F)c2)[C@H]1c1ccc(CO)cc1`, for which the z-score in test [1] is 0.964; in test [2], -0.0843; in test [3], 1.42; in test [4], -0.202; in [5], 1.07; in test [6], 1.95. For the same compound, the z-score was 1.36 (inactive) in test [7]; 0.801 in [8]; -0.626 in test [9]; 0.651 (inactive) in test [10]; 0.0606 in test [11]; 1.26 (inactive) in test [12]. Also, the z-score was 0.885 (inactive) in test [13]; -0.0249 (inactive) in [15]; 0.378 (inactive) in test [16]; 0.783 (inactive) in [17]; 1.41 (inactive) in test [18]; 1.1 in test [19]. Moreover, the composite z-score is 0.398 (inactive) in [14] and 0.295 in [20].
Turning to `CC(C)C[C@@H]1NC(=O)[C@H]2C[C@@H](C(=O)O)[C@@H](c3cccc(OCCO)c3)N2C1=O`, the z-score was -0.218 in test [1]; -0.234 in [2]; -0.072 in test [3]; -1.36 in test [4]; -0.0757 in test [5]; 0.664 in [6]. Moreover, the z-score in [7] is -0.115 (inactive); in test [8], -0.0946; in test [9], -0.449; in test [10] it was 0.668 (inactive); in test [11] it was 0.109; in [12] it was -0.25 (inactive). Further, the z-score was -0.636 (inactive) in test [13]; 0.202 (inactive) in [15]; -0.79 (inactive) in test [16]; -0.191 (inactive) in test [17]; 0.421 (inactive) in [18]; 0.462 in test [19]. Besides, the composite z-score in test [14] was -1.19 (inactive); in [20], 0.0845.
Take `CC(C)N1C(=O)[C@@]2(Cc3ccccc31)c1ccccc1C(=O)N(Cc1ccccc1)[C@H]2c1ccc(CO)cc1`: the z-score in [1] is -0.128; in [2], 0.0609; in test [3] it was -0.112; in [4], -0.436; in test [5] it was -0.617; in [6], -0.0756. For the same compound, the z-score in test [7] was -0.0814 (inactive); in [8], 0.122; in test [9], 0.687; in [10] it was 0.247 (inactive); in [11] it was -0.147; in [12], 2.07 (inactive). The z-score in [13] was 0.144 (inactive); in test [15] it was 0.338 (inactive); in test [16], 1.69 (inactive); in [17], 0.367 (inactive); in [18], -0.665 (inactive); in test [19], 0.0769. The composite z-score is -19.1 (active) in test [14] and -0.337 in test [20].
For the compound `Cc1ccc(S[C@]2(C(=O)NC(C)C)CC(=O)N(Cc3ccccc3)[C@@H]2c2ccc(CO)cc2I)cc1`, the z-score in test [1] was 0.15; in test [2] it was 0.547; in test [3] it was 1; in test [4], -2.02; in test [5], -1.69; in [6] it was 0.744. The z-score in test [7] was 0.98 (inactive); in test [8], -0.25; in [9], -1.23; in test [10] it was -1.13 (inactive); in [11], -0.885; in test [12], -2.23 (inactive). Moreover, the z-score is -3.48 (inactive) in test [13]; 0.003 (inactive) in test [15]; -0.101 (inactive) in [16]; -0.0759 (inactive) in test [17]; 0.494 (inactive) in test [18]; -2.8 in test [19]. The composite z-score in test [14] was -0.489 (inactive); in test [20] it was 0.301.
As to `COC(=O)[C@@]1(Cc2ccccc2)[C@H]2c3cc(C(=O)N(C)C)n(Cc4ccc(Cl)c(C(F)(F)F)c4)c3C[C@H]2CN1C(=O)c1ccccc1`, the z-score is -1.42 in test [1]; 0.562 in test [2]; -2.06 in test [3]; -2.56 in [4]; -4.44 in [5]; 2.34 in test [6]. Also, the z-score was -1.28 (inactive) in test [7]; -0.968 in test [8]; -1.24 in [9]; -1.6 (inactive) in test [10]; -1.83 in test [11]; 2.32 (inactive) in test [12]. For the same compound, the z-score in test [13] is -2.53 (inactive); in test [15], 1.43 (inactive); in test [16], 1.37 (inactive); in [17], -1.4 (inactive); in test [18], -0.744 (inactive); in [19], -2.95. In addition, the composite z-score in [14] is 0.46 (inactive); in [20], 0.331.
On to `COc1ccc([Si](C)(C)[C@@H]2[C@@H](CC(=O)N3Cc4ccccc4C[C@H]3CO)O[C@]3(C(=O)N(Cc4ccc(I)cc4)c4ccccc43)[C@H]2C)cc1`, for which the z-score in test [1] is -0.806; in [2], 0.62; in test [3], -0.435; in [4], -1.98; in test [5] it was -0.588; in test [6], 0.81. Also, the z-score was 0.124 (inactive) in [7]; -0.531 in test [8]; 0.122 in test [9]; -0.663 (inactive) in test [10]; 0.454 in test [11]; -0.0671 (inactive) in [12]. Also, the z-score in test [13] is -1 (inactive); in test [15] it was 0.662 (inactive); in test [16] it was 2.33 (inactive); in test [17], 0.101 (inactive); in test [18], -0.092 (inactive); in test [19], -0.336. The figures for the composite z-score in test [14] and in test [20] were 0.312 (inactive) and 0.262, respectively.
On to `C=CCOC(=O)[C@@H]1[C@H]2C(=O)O[C@H](c3ccccc3)[C@H](c3ccccc3)N2[C@H](c2ccc(OCCOC(=O)[C@@H]3C[C@@H]4C(=O)N[C@@H](CC(C)C)C(=O)N4[C@@H]3c3ccc(O)cc3)cc2)[C@@]12C(=O)Nc1ccc(I)cc12`, for which the z-score was -0.226 in test [1]; 0.175 in [2]; -0.0024 in [3]; 0.26 in test [4]; 1.31 in test [5]; -1.61 in test [6]. The z-score in test [7] was 0.872 (inactive); in test [8], -0.575; in test [9], -0.925; in test [10], 0.595 (inactive); in test [11], 0.438; in test [12] it was 0.893 (inactive). In addition, the z-score is 0.246 (inactive) in test [13]; 0.848 (inactive) in test [15]; 1.75 (inactive) in test [16]; 0.703 (inactive) in test [17]; -0.215 (inactive) in [18]; 0.676 in test [19]. Besides, the composite z-score in test [14] is -1.42 (inactive); in [20], 0.155.
For the compound `CCN1C(=O)C2CC(=O)C3C(CN(S(=O)(=O)c4ccc(C)cc4)C3c3ccc(C)cc3)C2C1=O` (stereo not given), the z-score is 0.159 in test [1]; -0.902 in test [2]; 0.118 in test [3]; 1.03 in test [4]; 0.0667 in test [5]; -0.167 in test [6]. Moreover, the z-score in test [7] was -0.00388 (inactive); in test [8] it was -0.129; in [9], -1.25; in test [10] it was -0.064 (inactive); in test [11] it was -0.733; in test [12] it was 0.728 (inactive). Further, the z-score in [13] is -0.631 (inactive); in [15], -0.144 (inactive); in test [16] it was 0.5 (inactive); in test [17], -0.772 (inactive); in [18], 0.346 (inactive); in [19], -0.627. Further, the composite z-score was 0.551 (inactive) in test [14] and -0.148 in [20].
Take `COC(=O)[C@@]1(Cc2ccc(F)cc2)[C@H]2c3cc(C(=O)N4CCCC4)n(CCc4c[nH]c5cc(F)ccc45)c3C[C@H]2CN1C(=O)c1ccccc1`: the z-score in test [1] was -0.767; in [2] it was -0.0351; in test [3], 0.194; in test [4], -0.234; in test [5], -1.37; in [6] it was 2.18. For the same compound, the z-score was -1.2 (inactive) in [7]; -0.449 in [8]; -1.21 in test [9]; 0.339 (inactive) in [10]; 0.182 in test [11]; 1.7 (inactive) in test [12]. The z-score in test [13] was -0.0568 (inactive); in test [15], -0.815 (inactive); in test [16] it was 0.335 (inactive); in test [17], -0.426 (inactive); in test [18], -0.55 (inactive); in [19], -0.162. In addition, the composite z-score in test [14] was -0.362 (inactive); in test [20], 0.0535.

(Values after PubChem BioAssay.)
